Compound activity: PubChem, National Center for Advancing Translational Sciences (NCATS)
Shown are actives, neighbours in structure and some others; about 0.28% of the full set was active somewhere.
Tb PFK inh-1: blocks T. brucei phosphofructokinase | T. brucei PFK, ADP-Glo luminescence | Potency, µM (highest dose often 57.5 µM), hits mostly inhibitors | 330,000 compounds, 0.17% hits; note: nearly all actives have a fitted effect of over 60% in size
Target sequence (O15648 whole entry, looked up): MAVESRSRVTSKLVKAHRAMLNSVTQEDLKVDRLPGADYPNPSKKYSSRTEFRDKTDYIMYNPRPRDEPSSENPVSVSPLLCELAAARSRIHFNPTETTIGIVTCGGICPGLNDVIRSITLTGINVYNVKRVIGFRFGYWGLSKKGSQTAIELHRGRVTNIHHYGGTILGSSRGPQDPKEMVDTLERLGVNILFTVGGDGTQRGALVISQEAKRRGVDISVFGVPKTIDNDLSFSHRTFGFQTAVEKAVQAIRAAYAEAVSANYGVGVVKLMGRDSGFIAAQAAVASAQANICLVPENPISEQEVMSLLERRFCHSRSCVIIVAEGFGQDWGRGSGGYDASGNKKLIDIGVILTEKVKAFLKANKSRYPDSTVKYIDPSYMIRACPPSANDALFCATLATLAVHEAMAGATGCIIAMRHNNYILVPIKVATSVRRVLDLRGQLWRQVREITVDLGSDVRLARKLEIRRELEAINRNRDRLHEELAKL
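In TEA buffer at pH 8.0 with 5 mM MgCl2, enzyme (1.25 nM) converted F6P (0.5 mM) and ATP (0.1 mM) for 45 min at room temperature. ADP product was read by luciferase luminescence.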
PGK inhibitor: T. brucei PGK inhibition | AID 602233 | PGK/GAPDH coupled, Kinase-Glo luminescence, 60 min | Potency, µM (doses to about 57.5 µM), most hits filed as inhibitors | 380,000 compounds, 0.043% hits; note: nearly all actives have a fitted effect of over 60% in size
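Luminescent ATP detection (Kinase-Glo Plus) follows a 60-minute room-temperature incubation, with wells lacking PGK as controls. Buffer: 100 mM TEA (pH 7.6), 5 mM MgCl2, 0.01% Tween-20. Coupling enzyme GAPDH (100 nM final) supplies unstable 1,3-BPG in-well.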
Pin1 inh: blocks the human prolyl isomerase Pin1; Q13526; Pin1 FP peptide displacement, HiFluor488, 10 min; Potency, µM (top dose mostly 115 µM), usual class: inhibitors; 390,000 compounds, 0.009% hits; AID 504891; active = well fitted inhibition curve with a large enough effect in the polarisation, with a control signal flat, not every such curve was filed as active; inconclusive = small, poorly fitted or top-dose-only effect, or effect the other way, or a change in a side signal; inactive = no such curve, though single readings can be large or run the other way; the % refers to the polarisation
Target sequence (Q13526 whole entry, looked up): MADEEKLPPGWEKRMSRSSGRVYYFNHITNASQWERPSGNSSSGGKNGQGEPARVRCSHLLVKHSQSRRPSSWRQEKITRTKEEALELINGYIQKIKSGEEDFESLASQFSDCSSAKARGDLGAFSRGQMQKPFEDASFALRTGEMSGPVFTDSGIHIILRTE
USP2a inh: blocks human ubiquitin-specific protease USP2a. O75604. USP2 core, Ub-CHOP2 coupled fluorogenic reporter, 485/531. Potency, µM (highest dose often 38.3 µM), most hits filed as inhibitors. 330,000 compounds, 0.01% hits. AID 463254
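USP2 core (10nM final) preincubated 30min RT with compound in 20mM Tris-HCl pH 8.0, 2mM CaCl2, 2mM beta-mercaptoethanol, 0.05% CHAPS; 25nM Ub-CHOP2 plus 25nM reporter substrate added, fluorescence (Ex485/Em531) read after 60min.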
PI4K2A inh: PI4K2A (human) kinase inhibition; 420,000 compounds, 0.13% hits; purified PI4K2A, ADP-Glo luminescence, 1 h; stronger effect = lower value; Q9BTU6; activity change, negative = inhibition, % at 76.9 µM; AID 1346378; in the data active = activity change below about -50%; inconclusive = mostly about -30% to -49%
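In this quantitative HTS, ADP production by PI4K2A was quantified luminescently after 1 h at ambient temperature; 100 microM adenosine served as plate-quality control.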
TbPFK ATP: Tb phosphofructokinase inhibition, orthogonal luminescence | Tb PFK enzyme, ATP depletion, Kinase-Glo Plus luminescence | shares compounds with Tb PFK inh-1 | 1,100 compounds, 47% hits | Potency, µM (series often up to 57.5 µM); calls by dose curve; note: nearly all actives have a fitted effect of over 60% in size
Tb PFK inh-2: T. brucei PFK enzyme inhibition, hit validation; 1,100 compounds, 41% hits; shares compounds with Tb PFK inh-1; Potency, µM (series often up to 57.5 µM), most hits filed as inhibitors; purified T. brucei PFK, ADP-Glo luminescence, 45 min; AID 504637; note: nearly all actives have a fitted effect of over 60% in size
Numbers stand for hits; n = inactive; u = inconclusive; x = no result shown. Unless noted, calls come from the whole dose curve; as a rule, active = well fitted curve in the direction sought with a large enough effect; inconclusive = small, poorly fitted or top-dose-only effect, or another doubt; inactive = no such curve, though single readings can be large; an effect the other way counts as inactive or inconclusive.

SMILES	Tb PFK inh-1	PGK inhibitor	Pin1 inh	USP2a inh	PI4K2A inh	TbPFK ATP	Tb PFK inh-2
c1cc(SSc2ccncc2)ccn1	24µM	n	n	n	n	17µM	u
Cn1nnnc1Sc1ncnc2scc(-c3cccc(Cl)c3)c12	x	x	n	x	x	x	x
O=C(OCc1ccco1)c1ccc(S(=O)(=O)N2CCCCC2)cc1	24µM	n	n	n	n	u	u
C[C@@H]1NCCc2cc(O)c(O)cc21	u	n	u	n	n	8.5µM	u
Cc1cc2c(s1)c1cnn(Cc3cc(F)c(F)c(F)c3)c(=O)c1n2C	x	x	n	x	x	x	x
O=C(c1ccc(NC(=S)Nc2ccc(Cl)c(Cl)c2)cc1)N1CCCC1	21µM	n	n	n	n	u	u
CC(=O)OCC(=O)[C@@]12N=C(C)O[C@@H]1C[C@H]1[C@@H]3CCC4=CC(=O)C=C[C@]4(C)[C@H]3[C@@H](O)C[C@@]12C	x	x	x	x	n	x	x
O=C(O)COc1ccccc1C=NNc1ccc([N+](=O)[O-])cc1S(=O)(=O)Nc1ccc(Cl)cc1	19µM	n	u	n	n	30µM	u
C=C(C)C(=O)Nc1cccc(C2=NOC3(C2)C[C@@H](C(N)=O)N(C(=O)/C=C/C=C/C)C3)c1 (stereo partly specified)	3.8µM	u	x	n	n	0.13µM	0.19µM
S=C(NCC1CCCO1)Nc1ccc(Cl)c(Cl)c1 (stereo unspecified)	n	x	n	n	n	x	x
Cc1cc(C)cc(Cn2ncc3c4sc(C)cc4n(C)c3c2=O)c1	x	x	n	x	x	x	x
CN1CCc2cc(O)c(O)cc2C(c2ccccc2)C1 (stereo unspecified)	u	n	n	n	n	u	u
COCCCNC(=O)c1ccc(Cn2c(=O)c3ccccc3n(Cc3ccc(C)cc3)c2=O)cc1	n	n	n	n	n	x	x
N#Cc1ccc2ccn(CC(=O)NCc3ccco3)c2c1	21µM	n	n	n	n	13µM	30µM
COc1cccc(C2c3c(ncn(-c4ccc5c(c4)OCO5)c3=N)Oc3ccc4ccccc4c32)c1 (stereo unspecified)	x	x	n	x	x	x	x
COc1ccc2cc(C(=O)NCc3ccco3)c(=O)oc2c1	n	n	u	n	n	x	x
O=C(Cc1ccc(Cl)c(Cl)c1)Nc1ccc(S(=O)(=O)Nc2ccon2)cc1	x	x	x	x	n	x	x
O=C(O)/C=C\C(=O)NNC(=O)c1cc(-c2ccccc2)n[nH]1	n	n	n	n	n	x	x
NCCc1c[nH]c2ccc(F)cc12	u	x	x	n	x	u	u
O=[N+]([O-])c1ccc(CSc2nnc(-c3cnccn3)o2)cc1	24µM	n	n	n	n	u	u
Cc1ccc(S(=O)(=O)NC(=S)c2ccccc2)cc1	x	n	n	x	n	x	x
CC(=O)c1ccc(NC(=S)Nc2ccc(Br)c(Cl)c2)cc1	12µM	n	n	n	n	30µM	u
NS(=O)(=O)c1ccc(N/N=C/c2ccc(O)c(O)c2O)c([N+](=O)[O-])c1	u	n	u	n	n	u	u
CN(C)S(=O)(=O)c1cccc(-n2sc3ccccc3c2=O)c1	13µM	n	n	n	n	x	x
OCC[n+]1c2ccccc2nc2ccc(N3CCOCC3)cc21	u	n	n	n	n	n	n
SMILES	Tb PFK inh-1	PGK inhibitor	Pin1 inh	USP2a inh	PI4K2A inh	TbPFK ATP	Tb PFK inh-2
Nc1nc(=S)c2[nH]cnc2[nH]1	u	n	n	n	n	u	u
O=C(c1ccc(Br)cc1)c1cc2ccc(O)cc2oc1=O	n	n	n	n	n	x	x
CCOC(=O)CSc1nnc(-c2cc(OC)c(OC)c(OC)c2)o1	n	n	n	n	n	x	x
FC(F)(F)c1cccc(NC(=S)Nc2ccc(Cl)c(Cl)c2)c1	9.5µM	n	u	n	n	u	u
COc1cc2c(cc1OC)C(c1cc([N+](=O)[O-])ccc1O)NCC2 (stereo unspecified)	n	n	n	n	n	x	x
Cc1ccc(-c2nnn3c2nc(NCCc2ccc(S(N)(=O)=O)cc2)c2ccccc23)cc1	u	n	u	n	n	u	u
O=C(O)c1cc(N2N=C(C(F)(F)F)/C(=C/C=C/c3ccco3)C2=O)ccc1Cl	17µM	u	x	10µM	-67	4.8µM	5.4µM
COc1cc(C2c3c([nH]c(=O)[nH]c3=O)Nc3ccc4ccccc4c32)ccc1O (stereo unspecified)	u	u	n	n	n	x	x
Cc1c(Br)c([N+](=O)[O-])nn1CC(=O)Nc1ccc(CC#N)cc1	u	x	x	n	x	u	u
NS(=O)(=O)c1ccc(N/N=C/c2ccc(O)cc2O)c([N+](=O)[O-])c1	n	n	n	n	n	x	x
CS(=O)(=O)N1CCN(Cc2ccc([N+](=O)[O-])cc2)CC1	u	n	n	n	n	u	u
COc1ccccc1OCc1nnc(SCC(=O)NCc2ccco2)n1Cc1ccco1	u	u	u	n	n	7.6µM	7.6µM
O=[N+]([O-])c1ccc(CNc2cccc(F)c2)s1	13µM	n	n	n	n	5.4µM	13µM
Cc1[nH]nc2c1C(c1ccc(-c3ccc(Cl)cc3)o1)C(C#N)=C(N)O2 (stereo unspecified)	n	n	n	n	n	x	x
O=C(NNC(=O)c1ccccc1Br)c1ccc2nc[nH]c2c1	21µM	n	n	n	n	u	u
Clc1ccc(CSc2nnc([C@@H]3CCCN3)o2)cc1Cl	30µM	n	n	n	n	12µM	27µM
Cc1ccc(C)c(CSc2nnc([C@@H]3CCCN3)o2)c1	n	n	n	n	n	x	x
COc1ccc2cc(C=O)ccc2c1	x	x	x	x	n	x	x
CC(C)Nc1cccc(S(=O)(=O)N2CCCN(S(=O)(=O)c3ccc4c(c3)OCCO4)CC2)c1	x	x	n	x	x	x	x
COC1OC(COC(=O)c2ccccc2)C(OC(=O)c2ccccc2)C1OC(=O)c1ccccc1 (stereo unspecified)	n	n	n	n	n	x	x
CC(O)CNc1nc(Cl)c(C#N)s1 (stereo unspecified)	n	n	n	n	n	x	x
Cc1n[nH]c(C)c1Sc1ccccc1[N+](=O)[O-]	u	n	n	n	n	u	u
COc1cc(F)c(S(=O)(=O)N2CCCN(S(=O)(=O)c3ccc(NC(C)=O)cc3)CC2)c(F)c1	x	x	n	x	x	x	x
COCCCNC(=O)c1cc(=O)n(Cc2ccc(Cl)cc2)c2ccccc12	11µM	n	n	n	n	24µM	u
Cc1c(Br)c([N+](=O)[O-])nn1CC(=O)Nc1cccc2nonc12	7.6µM	n	n	n	n	4.8µM	2.7µM
